Measured values from PubChem BioAssay (Tox21).
Where “and” joins values, the source holds several entries; their conditions need not be identical. Equal values may be shown once. More than one record can exist for a structure, and the calls need not agree. Calls of active or inactive are those of the source. A call without a number means that no potency is given here. Unless noted, the call rests on the fitted dose curve; in most records, active means well fitted curve in the direction sought with a large enough effect in the repeat runs; inconclusive means weak or mixed curves; inactive means no such curve, though single readings can be large; an effect the other way counts as inactive or inconclusive.

What was measured:
[1] = qHTS assay to identify small molecule antagonists of the glucocorticoid receptor (GR) signaling pathway - cell viability counter screen (AID 720693); further: nearly all actives have a fitted effect of over 55% in size
[2] = qHTS assay for identifying genotoxic compounds that show differential cytotoxicity against isogenic chicken DT40 cell lines with known DNA damage response pathways - wild type cell line (AID 743012); further: nearly all actives have a fitted effect of over 60% in size; further: potency means the concentration at half of the fitted maximal effect
Summary of the method: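 Cytotoxicity in repair-proficient parental chicken DT40 cells serves as the comparator for Rad54/Ku70- and Rev3-deficient lines. Cells were exposed to compounds for 40 h at 37 C/5% CO2, and ATP-based luminescence (CellTiter-Glo) measured viability.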

[3] = qHTS assay for identifying genotoxic compounds that show differential cytotoxicity against isogenic chicken DT40 cell lines with known DNA damage response pathways - Rev3 mutant cell line (AID 743014); further: nearly all actives have a fitted effect of over 55% in size; further: potency means the concentration at half of the fitted maximal effect
[4] = qHTS assay for identifying genotoxic compounds that show differential cytotoxicity against isogenic chicken DT40 cell lines with known DNA damage response pathways - Rad54/Ku70 mutant cell line (AID 743015); further: nearly all actives have a fitted effect of over 60% in size; further: potency means the concentration at half of the fitted maximal effect
[5] = qHTS assay to identify small molecule antagonists of the androgen receptor (AR) signaling pathway - cell viability counter screen (AID 743033; further: nearly all actives have a fitted effect of over 45% in size; further: potency means the concentration at half of the fitted maximal effect)
[6] = biological target: Androgen receptor (Homo sapiens) (UniProt P10275); experiment: qHTS assay to identify small molecule antagonists of the androgen receptor (AR) signaling pathway (AID 743035; active means well fitted inhibition curve with a large enough effect in the signal ratio in the repeat runs, not every such curve was filed as active; inconclusive means weak or mixed curves, or effect the other way; inactive means no such curve, though single readings can be large or run the other way; the % refers to the signal ratio; further: potency means the concentration at half of the fitted maximal effect)
Sequence of Androgen receptor (Homo sapiens) (P10275 whole entry, looked up): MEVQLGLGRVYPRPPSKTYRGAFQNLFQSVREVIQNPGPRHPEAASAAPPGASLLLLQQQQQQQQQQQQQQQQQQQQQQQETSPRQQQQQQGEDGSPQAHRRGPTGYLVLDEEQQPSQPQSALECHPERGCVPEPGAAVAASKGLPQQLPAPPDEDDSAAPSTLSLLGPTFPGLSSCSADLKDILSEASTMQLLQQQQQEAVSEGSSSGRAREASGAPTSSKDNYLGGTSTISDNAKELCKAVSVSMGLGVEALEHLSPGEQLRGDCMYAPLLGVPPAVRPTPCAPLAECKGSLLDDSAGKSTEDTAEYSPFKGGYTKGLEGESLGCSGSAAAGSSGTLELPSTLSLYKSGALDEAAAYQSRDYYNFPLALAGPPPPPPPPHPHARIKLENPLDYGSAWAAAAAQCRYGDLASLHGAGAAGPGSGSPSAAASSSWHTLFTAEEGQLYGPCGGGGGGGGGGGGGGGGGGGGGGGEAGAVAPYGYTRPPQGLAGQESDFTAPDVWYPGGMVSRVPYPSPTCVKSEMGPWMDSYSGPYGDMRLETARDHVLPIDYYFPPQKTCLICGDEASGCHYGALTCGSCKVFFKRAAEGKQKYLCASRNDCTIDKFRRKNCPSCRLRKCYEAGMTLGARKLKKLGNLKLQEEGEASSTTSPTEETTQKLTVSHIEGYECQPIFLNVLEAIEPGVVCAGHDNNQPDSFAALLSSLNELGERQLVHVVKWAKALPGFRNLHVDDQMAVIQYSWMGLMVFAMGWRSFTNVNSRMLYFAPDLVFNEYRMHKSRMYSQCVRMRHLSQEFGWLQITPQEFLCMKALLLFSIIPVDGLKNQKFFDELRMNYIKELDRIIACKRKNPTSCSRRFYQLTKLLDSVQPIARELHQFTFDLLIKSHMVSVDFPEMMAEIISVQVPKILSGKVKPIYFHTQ
Summary of the method: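 Steps: seed AR-UAS-bla GripTite HEK293 cells, incubate 4 h at 37C; pin in test compound, then add agonist R1881; incubate 16 h at 37C; add LiveBLAzer B/G FRET substrate, 2 h at room temperature; read fluorescence.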

[7] = biological target: Androgen receptor (Homo sapiens) (UniProt P10275); experiment: qHTS assay to identify small molecule agonists of the androgen receptor (AR) signaling pathway using the MDA cell line (AID 743040; further: nearly all actives have a fitted effect of over 20% in size; further: potency means the concentration at half of the fitted maximal effect); conditions: MDA-kb2 AR-luc cells, MMTV luciferase, 16 h; activity change: at 70.3 µM (top of the series), stronger effect = higher value
Summary of the method: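 Stable MMTV-luciferase reporter in MDA-kb2 cells; note the promoter carries GR as well as AR response elements. 16 h compound treatment, 37C, 0% CO2; ONE-Glo luminescence endpoint.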

[8] = qHTS assay to identify small molecule antagonists of the androgen receptor (AR) signaling pathway using the MDA cell line - cell viability counter screen (AID 743041; further: nearly all actives have a fitted effect of over 45% in size; further: potency means the concentration at half of the fitted maximal effect)
Summary of the method: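 Using the breast carcinoma line MDA-kb2 AR-luc, test chemicals were co-incubated with R1881 for 16 h; CellTiter-Fluor reagent, added at 15.5 h, provided a fluorescence measure of live cells.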

[9] = qHTS assay to identify small molecule antagonists of the thyroid receptor (TR) signaling pathway - cell viability counter screen (AID 743064); further: nearly all actives have a fitted effect of over 50% in size; further: potency means the concentration at half of the fitted maximal effect
Summary of the method: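 In-well cytotoxicity read by CellTiter-Fluor (30 min, 37 C) following 23.5 h exposure of GH3 cells bearing a TRE-luciferase sensor. Compounds were added alongside 1 nM (final) T3 to drive TR transactivation.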

[10] = system: thyroid hormone receptor (rat, GH3 cells); experiment: qHTS assay to identify small molecule agonists of the thyroid receptor (TR) signaling pathway (AID 743066; calls by dose curve; further: potency means the concentration at half of the fitted maximal effect)
[11] = qHTS assay to identify small molecule antagonists of the estrogen receptor alpha (ER-alpha) signaling pathway - cell viability counter screen (AID 743074; calls by dose curve; further: nearly all actives have a fitted effect of over 45% in size; further: potency means the concentration at half of the fitted maximal effect)
[12] = biological target: Estrogen receptor (Homo sapiens) (UniProt P03372); experiment: qHTS assay to identify small molecule agonists of the estrogen receptor alpha (ER-alpha) signaling pathway (AID 743075; calls by dose curve; further: potency means the concentration at half of the fitted maximal effect)
Sequence of Estrogen receptor (Homo sapiens) (P03372 whole entry, looked up): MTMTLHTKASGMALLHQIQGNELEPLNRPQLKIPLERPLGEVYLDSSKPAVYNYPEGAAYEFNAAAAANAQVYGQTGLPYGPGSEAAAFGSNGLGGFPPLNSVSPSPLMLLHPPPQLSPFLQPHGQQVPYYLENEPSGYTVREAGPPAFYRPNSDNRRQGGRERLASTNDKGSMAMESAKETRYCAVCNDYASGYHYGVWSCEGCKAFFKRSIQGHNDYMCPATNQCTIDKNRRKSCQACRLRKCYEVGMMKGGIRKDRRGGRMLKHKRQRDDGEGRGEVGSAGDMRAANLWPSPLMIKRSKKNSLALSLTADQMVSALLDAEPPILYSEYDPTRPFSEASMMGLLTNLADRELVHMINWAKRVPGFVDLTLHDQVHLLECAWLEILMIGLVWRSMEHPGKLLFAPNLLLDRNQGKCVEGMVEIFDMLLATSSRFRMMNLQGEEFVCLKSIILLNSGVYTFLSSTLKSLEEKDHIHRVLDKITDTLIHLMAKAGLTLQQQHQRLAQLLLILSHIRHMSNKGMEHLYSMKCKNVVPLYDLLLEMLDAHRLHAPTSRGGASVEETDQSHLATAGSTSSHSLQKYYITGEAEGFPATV

[13] = biological target: Estrogen receptor (Homo sapiens) (UniProt P03372); experiment: qHTS assay to identify small molecule agonists of the estrogen receptor alpha (ER-alpha) signaling pathway using the BG1 cell line (AID 743079); further: nearly all actives have a fitted effect of over 20% in size; further: potency means the concentration at half of the fitted maximal effect
[14] = qHTS assay to identify small molecule antagonists of the estrogen receptor alpha (ER-alpha) signaling pathway using the BG1 cell line (AID 743080; calls by dose curve;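 further: BG1 cells stimulated with 17beta-estradiol alongside compound; nearly all actives have a fitted effect of over 25% in size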)
Summary of the method: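 Endogenous full-length ER-alpha in BG1-Luc-4E2 cells drives a stably integrated 4×ERE luciferase gene; compounds were tested against 17beta-estradiol over 21.5 h, with luminescence and multiplexed viability fluorescence recorded.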

[15] = qHTS assay to identify small molecule antagonists of the estrogen receptor alpha (ER-alpha) signaling pathway using the BG1 cell line - cell viability counter screen (AID 743081);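 further: compound given together with 17beta-estradiol as the ER stimulus; nearly all actives have a fitted effect of over 45% in size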; further: potency means the concentration at half of the fitted maximal effect
Aromatase (Homo sapiens) = Aromatase (Homo sapiens) (UniProt P11511); experiment: qHTS assay to identify aromatase inhibitors (AID 743083); further: nearly all actives have a fitted effect of over 55% in size; further: potency means the concentration at half of the fitted maximal effect
Sequence of Aromatase (Homo sapiens) (P11511 whole entry, looked up): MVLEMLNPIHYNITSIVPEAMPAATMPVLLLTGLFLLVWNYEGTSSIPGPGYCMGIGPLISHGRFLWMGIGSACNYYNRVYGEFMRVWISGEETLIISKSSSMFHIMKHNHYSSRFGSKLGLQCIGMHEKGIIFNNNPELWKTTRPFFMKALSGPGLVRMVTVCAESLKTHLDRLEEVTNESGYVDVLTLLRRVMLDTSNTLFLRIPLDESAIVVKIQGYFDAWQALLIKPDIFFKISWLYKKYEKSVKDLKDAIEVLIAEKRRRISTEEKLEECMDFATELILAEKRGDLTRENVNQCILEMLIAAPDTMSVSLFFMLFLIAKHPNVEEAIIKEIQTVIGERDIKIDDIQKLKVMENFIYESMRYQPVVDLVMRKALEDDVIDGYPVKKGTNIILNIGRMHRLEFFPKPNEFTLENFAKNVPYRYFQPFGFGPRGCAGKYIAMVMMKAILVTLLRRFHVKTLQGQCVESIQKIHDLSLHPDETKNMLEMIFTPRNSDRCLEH

[16] = qHTS assay to identify aromatase inhibitors - cell viability counter screen (AID 743084);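 further: cells stimulated with testosterone during compound exposure; nearly all actives have a fitted effect of over 55% in size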; further: potency means the concentration at half of the fitted maximal effect
[17] = biological target: Androgen receptor (Homo sapiens) (UniProt P10275); experiment: qHTS assay to identify small molecule agonists of the androgen receptor (AR) signaling pathway (AID 743036; active means well fitted activation curve with a large enough effect in the signal ratio in the repeat runs, with a control signal flat, not every such curve was filed as active; inconclusive means weak or mixed curves, or effect the other way; inactive means no such curve, though single readings can be large or run the other way; the % refers to the signal ratio; further: potency means the concentration at half of the fitted maximal effect)
Summary of the method: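 Activation was read as beta-lactamase FRET signal from LiveBLAzer B/G substrate, added for 2 h at room temperature. Before that, GeneBLAzer AR-UAS-bla GripTite (HEK293) cells had 16 h compound exposure at 37C.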

[18] = qHTS assay to identify small molecule antagonists of the thyroid receptor (TR) signaling pathway (AID 743065); further: nearly all actives have a fitted effect of over 55% in size; further: potency means the concentration at half of the fitted maximal effect
Summary of the method: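 Antagonism measured as loss of luciferase signal in GH3 cells stably carrying a TRE-luciferase reporter, co-treated with compound and T3 (1 nM final) for 23.5 h at 37 C. Viability was read in the same well by CellTiter-Fluor.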

[19] = biological target: Estrogen receptor (Homo sapiens) (UniProt P03372); experiment: qHTS assay to identify small molecule antagonists of the estrogen receptor alpha (ER-alpha) signaling pathway (AID 743069; active means well fitted curve in the direction sought with a large enough effect in the signal ratio in the repeat runs, not every such curve was filed as active; inconclusive means weak or mixed curves, or effect the other way; inactive means no such curve, though single readings can be large or run the other way; the % refers to the signal ratio)
Summary of the method: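 Fluorescence intensity from a beta-lactamase FRET substrate served as the read-out. Cells: HEK293 with stably integrated ER-alpha-UAS-bla reporter. Agonist 17beta-estradiol was co-added with compounds; incubation 18 hr at 37C, substrate 2 hr at room temperature.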

SMILES	Potency [1]	Potency [2]	Potency [3]	Potency [4]	Potency [5]	Potency [6]	Potency [7]	Potency [8]	Potency [9]	Potency [10]	Potency [11]	Potency [12]	Potency [13]	Potency [14]	Potency [15]	Potency (Aromatase (Homo sapiens))	Potency [16]	Potency [17]	Potency [18]	Potency [19]
COP(=S)(OC)Oc1cc(Cl)c(Cl)cc1Cl	inactive	inactive	inactive	inactive	inactive	inactive	inactive	inactive	inactive	inactive	inactive	inactive	inactive	inactive	inactive	inactive	inactive			
CCN(CC)C(=O)/C(Cl)=C(\C)OP(=O)(OC)OC	inactive	inactive	inactive	inactive	inactive	inactive	inactive	inactive	inactive	inactive	inactive	inactive	inactive	inactive	inactive	inactive	inactive	inactive	inactive	inactive
CCC(=O)O[C@H]1CC[C@H]2[C@@H]3CCC4=CC(=O)CC[C@]4(C)[C@H]3CC[C@]12C	inactive	10.1 µM (active) and 19.3 µM (active)	11.4 µM (active) and 17.2 µM (active)	12.7 µM (active) and 21.7 µM (active)	inactive and 49 µM (active)		1.3 nM (active) and 1.7 nM (active)	inactive	inactive and 43.3 µM (active)	inactive	inactive	3.23 µM [inconclusive] (active) and 3.47 µM [inconclusive] (active)	22.7 nM (active) and 34.4 nM (active)	inactive	inactive	inactive	inactive	0.0039 µM (active)		
CC(C)N(C(=O)SCC(Cl)=C(Cl)Cl)C(C)C	inactive	61.1 µM (active)	inactive and 54.5 µM (active)	inactive and 30.6 µM (active)	inactive			inactive	47.9 µM (active)	inactive	inactive				inactive				53.8 µM (active) and 61.1 µM (active)	
CC(C)c1ccc(CO)cc1	inactive	inactive	inactive	inactive	inactive	inactive		inactive	inactive	inactive	inactive	43.7 µM [inconclusive] (active) and inactive	54.5 µM (active) and inactive	inactive	inactive	inactive	inactive		inactive	inactive
N#CCCCl	inactive	inactive	inactive	inactive	inactive			inactive	inactive	inactive	inactive				inactive				inactive	
CCCCCCCCC(=O)NCc1ccc(O)c(OC)c1	inactive	inactive	inactive and 68.6 µM (active)	inactive	inactive			inactive	inactive	inactive	inactive	inactive	inactive	inactive	inactive	inactive	inactive		54.5 µM (active)	inactive
O=S(=O)(Oc1ccc(Cl)cc1)c1ccc(Cl)cc1	inactive	inactive	inactive	inactive	inactive			inactive	inactive	inactive	inactive	inactive	inactive	inactive	inactive	inactive	inactive		inactive	inactive
Cc1ccc2c(c1N)C(=O)c1ccccc1C2=O	inactive	inactive	inactive	24.1 µM (active) and 30.6 µM (active)	inactive			inactive	67.8 µM (active)	inactive	inactive	389 nM [inconclusive] (active)	3.03 µM (active) and 4.33 µM (active)		30.3 µM (active) and 27.3 µM (active)	inactive	43.3 µM (active)		inactive	inactive
Cc1ccccc1[N+](=O)[O-]	inactive	inactive	inactive	inactive	inactive			inactive	inactive	inactive	inactive	inactive	inactive	inactive	inactive	inactive	inactive		inactive	inactive
COC(=O)c1sccc1S(=O)(=O)NC(=O)Nc1nc(C)nc(OC)n1	inactive	inactive	inactive	inactive	inactive			inactive	inactive	inactive	inactive	inactive	inactive	inactive	inactive	inactive	inactive		inactive	inactive
NNC(=S)NN	inactive	61.1 µM (active)	54.5 µM (active)	43.3 µM (active)	inactive			inactive	inactive	inactive and 61.1 µM (active)	inactive	inactive	inactive	inactive	inactive	inactive	inactive		inactive	inactive
Cc1ccc(N)c(N)c1	inactive	54.6 µM (active) and 17.2 µM (active)	30.7 µM (active) and 21.7 µM (active)	48.7 µM (active) and 21.7 µM (active)	inactive			inactive	13.7 µM (active) and 24.3 µM (active)	inactive	inactive				inactive				12.2 µM (active) and 19.3 µM (active)	
CC(C)NC(C)C	inactive	inactive	inactive	inactive	inactive			inactive	inactive	inactive	inactive	inactive	inactive	inactive	inactive	inactive	inactive		inactive	inactive
C=C(C)[C@H]1Cc2c(ccc3c2O[C@@H]2COc4cc(OC)c(OC)cc4[C@@H]2C3=O)O1	inactive	59.6 nM (active) and 19.6 nM (active) and 8.6 nM (active)	119 nM (active) and 11 nM (active) and 8.6 nM (active)	75 nM (active) and 9.8 nM (active) and 8.6 nM (active)	62.5 nM (active) and 38.9 nM (active)	756 nM (active) and 279 nM (active)	inactive	393 nM (active) and 39.1 nM (active) and 30.6 nM (active)	841 nM (active) and 8.75 µM (active) and 4.86 µM (active)	inactive	67.4 nM (active) and 44.2 nM (active)				7.8 µM (active) and 38.6 µM (active)	15 µM (active) and 34.8 µM (active) and 34.4 µM (active)	34.8 µM (active) and 34.4 µM (active)	inactive	237 nM (active) and 34.8 nM (active) and 61.1 nM (active)	
OCC(O)CO	inactive	inactive	inactive	inactive	inactive			inactive	inactive	inactive	inactive	inactive	inactive	inactive	inactive	inactive	inactive		inactive	inactive
Nc1cccnc1	inactive	inactive	inactive	inactive	inactive			inactive	inactive	inactive	inactive	inactive	inactive	inactive	inactive	inactive	inactive		inactive	inactive
CCc1cccc(CC)c1N(COC)C(=O)CCl	inactive	19.3 µM (active)	5.91 µM (active) and 5.45 µM (active)	29.6 µM (active) and 10.9 µM (active)	inactive	26.7 µM (active) and 38.9 µM (active)	inactive	inactive	inactive	inactive	inactive	inactive	inactive	inactive	inactive	61.1 µM (active)		inactive		
c1ccc(NNc2ccccc2)cc1	inactive	inactive and 30.6 µM (active)	24.3 µM (active)	inactive and 27.3 µM (active)	inactive			inactive	inactive	inactive	inactive				inactive				68.6 µM (active)	
CCCCN(CCCC)N=O	inactive	inactive	inactive	inactive	inactive			inactive	inactive	inactive	inactive	inactive	inactive	inactive	inactive	inactive	inactive		inactive	inactive
COP(=O)(OC)OC	inactive	inactive	inactive	inactive	inactive	inactive	inactive	inactive	inactive	inactive		inactive	inactive	inactive	inactive	inactive	inactive	inactive		inactive
CCN(N=O)C(N)=O	inactive	inactive	inactive	inactive	inactive			inactive	inactive	inactive	inactive	inactive	inactive	inactive	inactive	inactive	inactive		inactive	inactive
O=C(O)CC[N+](=O)[O-]	inactive	70.8 µM (active) and inactive	inactive	inactive	inactive	inactive	inactive	inactive	inactive	inactive	inactive				inactive	inactive	inactive	inactive		
Clc1nc(Cl)nc(Cl)n1	inactive	15.4 µM (active)	inactive and 15.4 µM (active)	inactive and 13.7 µM (active)	inactive			inactive	inactive	inactive	inactive	inactive		inactive	inactive	inactive	inactive		inactive	inactive
O=[N+]([O-])c1ccc(O)c([N+](=O)[O-])c1	inactive	inactive	inactive	54.5 µM (active)	inactive		inactive	30.8 µM (active) and 61.1 µM (active)	61.1 µM (active)	inactive		inactive			30.8 µM (active) and 30.6 µM (active)	inactive	54.7 µM (active)			inactive
Cc1cc(Cl)ccc1OCCCC(=O)O	inactive	inactive	inactive	inactive	inactive		inactive	inactive	inactive	inactive					inactive	inactive	inactive		inactive	
O=[N+]([O-])c1c(Cl)c(Cl)c(Cl)c(Cl)c1Cl	inactive	61.1 µM (active)	inactive	inactive and 61.1 µM (active)	inactive		inactive	inactive	54.5 µM (active)	inactive	inactive	inactive	inactive	inactive	inactive	inactive and 61.1 µM (active)	inactive	inactive		inactive
